Assay results taken from PubChem BioAssay AID652117 (Broad Institute, 2013).
Entries with a potency or affinity are not part of this list. Values without a mark were called inactive.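 How the source made its calls: active means compounds whose fitted half-maximal cell-killing dose is no more than twice the top tested dose; inconclusive means flat moderate loss of cell viability, or an unreliable curve fit; inactive means the rest.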

Assay: loss of viability in HeLa cells – cell-based, ATP luminescence, dry powder, cytotoxicity control, dose response (AID 652117)
Settings: CellTiter-Glo ATP luminescence, 48 h; series mostly up to 26 µM; activity change, negative = cytotoxicity: at the top concentration

| Structure (SMILES) | activity change, negative = cytotoxicity [%] |
| --- | --- |
| C=CCOc1ccc(CN2CCC(CCOc3ccccc3)(C(=O)N(C)CC)CC2)cc1Cl | -4.76 |
| CCOC(=O)C1(Cc2ccccc2)CCN(Cc2ccc(O)c(Cl)c2)CC1 | -11.8 |
| CCOC(=O)C1(CCOc2ccccc2)CCN(Cc2ccc(OC)cc2)CC1 | -18.1 |
| C=CCOc1ccc(CN2CCC(CCOc3ccccc3)(C(=O)NC3CCCC3)CC2)cc1Cl | -5.23 |
| CCOC(=O)C1(CCOc2ccccc2)CCN(Cc2ccc(O)cc2)CC1 | -15.3 |
| CCOC(=O)C1(CCOc2ccccc2)CCN(C(=O)OC(C)(C)C)CC1 | -0.744 |
| CCNC(=O)C1(CCOc2ccccc2)CCN(Cc2ccc(O)c(Cl)c2)CC1 | 6.23 |
| C/C1=C\C[C@H](OC(=O)c2ccc(O)cc2)/C(C)=C/[C@@H](O)C(C)(C)CCC1 | -11.7 |
| CCOC(=O)C1(CCOc2ccccc2)CCN(Cc2ccc(O)c(Cl)c2)CC1 | -10.2 |
